Assay results from PubChem BioAssay (Tox21).
Records with an inconclusive call do not appear. Where a call stands in place of a potency, no number is given. A number with no mark means an inactive call. The source made the active and inactive calls. Unless noted, calls come from the whole dose curve; as a rule, active = well fitted cell-killing curve with a large enough effect in the repeat runs; inconclusive = weak or mixed curves, or effect the other way; inactive = no such curve, though single readings can be large or run the other way.

Target: Peroxisome proliferator-activated receptor gamma (Homo sapiens) (UniProt P37231)
Sequence (P37231 whole entry, looked up): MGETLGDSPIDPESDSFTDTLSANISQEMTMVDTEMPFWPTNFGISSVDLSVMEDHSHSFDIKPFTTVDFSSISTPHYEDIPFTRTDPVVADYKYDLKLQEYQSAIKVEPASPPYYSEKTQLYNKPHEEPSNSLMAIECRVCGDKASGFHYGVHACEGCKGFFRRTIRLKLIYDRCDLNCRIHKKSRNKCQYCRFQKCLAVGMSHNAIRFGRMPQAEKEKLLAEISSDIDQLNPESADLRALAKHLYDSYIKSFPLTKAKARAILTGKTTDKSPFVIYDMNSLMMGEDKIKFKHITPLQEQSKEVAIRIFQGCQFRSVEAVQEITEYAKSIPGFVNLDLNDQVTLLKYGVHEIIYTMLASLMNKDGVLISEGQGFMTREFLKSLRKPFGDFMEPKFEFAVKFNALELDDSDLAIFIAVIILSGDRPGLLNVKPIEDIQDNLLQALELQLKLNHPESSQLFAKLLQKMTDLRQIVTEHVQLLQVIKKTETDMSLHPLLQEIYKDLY
Test: qHTS assay to identify small molecule agonists of the peroxisome proliferator-activated receptor gamma (PPARg) signaling pathway (AID 743094; active = well fitted activation curve with a large enough effect in the signal ratio in the repeat runs, not every such curve was filed as active; the % refers to the signal ratio)
Settings: HEK293H PPARg-UAS-bla, beta-lactamase FRET ratio, 17 h; series mostly up to 57 µM
Procedure, shortened: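 GeneBLAzer PPARg UAS-bla HEK293H cells carrying a stably integrated beta-lactamase reporter were pre-incubated 5 h at 37C, then exposed to compounds in DMSO for 17 h at 37C; LiveBLAzer B/G FRET substrate was added for 1 h at room temperature and fluorescence read.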
With CC(C)(C)C(=O)Oc1ccc(S(=O)(=O)Nc2ccccc2C(=O)NCC(=O)O)cc1 the Potency was “inactive”. For CN(C)CCCN(C)CCCN(C)C, the Potency was “inactive”. In the case of CC(=O)NC(=O)c1ccccc1O, the Potency is reported as “inactive”. In the case of CCC(C(=O)NC(=O)NC(C)=O)c1ccccc1 (centres undefined), the Potency is reported as “inactive”. In the case of O=C(O)CCSCCC(=O)O, the Potency is reported as “inactive”. With CCC(C)(CCCC(C)C)OC(C)=O (centres undefined) the Potency was “inactive”. In the case of CC(=O)Nc1ccc(OCC(O)CNC(C)C)cc1 (centres undefined), the Potency is reported as “inactive”. With CN(C)[C@@H]1C(=O)C(C(=O)NCN2CCCC2)=C(O)[C@@]2(O)C(=O)C3=C(O)c4c(O)cccc4[C@@](C)(O)C3C[C@@H]12 (some centres undefined) the Potency was “inactive”. With O=C(CO)[C@@H](O)[C@H](O)[C@@H](O)CO the Potency was “inactive”. For COC(=O)Nc1ccc(Cl)c(Cl)c1, the Potency was “inactive”. For CNCCO, the Potency was “inactive”. In the case of CCCc1ncc(C[n+]2ccccc2C)c(N)n1, the Potency is reported as “inactive”. In the case of CCCCCCCCCCCCCCCCCCO, the Potency is reported as “inactive”. With COc1cc(C(=O)OC(COCCC(C)C)CN2CCOCC2)cc(OC)c1OC (centres undefined) the Potency was “inactive”. For CCC1C(=O)OCC1Cc1cncn1C (centres undefined), the Potency was “inactive”. For CCCOC(=O)CC, the Potency was “inactive”. For CCC(=O)OCc1ccccc1, the Potency was “inactive”. With CCOc1ccccc1OCC the Potency was “inactive”.

Target: Peroxisome proliferator-activated receptor gamma (Homo sapiens) (UniProt P37231)
Test: qHTS assay to identify small molecule antagonists of the peroxisome proliferator-activated receptor gamma (PPARg) signaling pathway (AID 743191; calls by dose curve; note: nearly all actives have a fitted effect of over 30% in size)
Settings: HEK293H PPARg-UAS-bla, beta-lactamase ratio, antagonist, 17 h; series mostly up to 62.6 µM
Procedure, shortened: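 GeneBLAzer PPARg UAS-bla HEK293H cells carrying a UAS-driven beta-lactamase reporter were plated at 3000 cells/well, preincubated 5 h at 37C, then given compound for 17 h at 37C; LiveBLAzer B/G FRET substrate was read after 1 h at room temperature.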
For N[C@@H](CCC(=O)O)C(=O)O, the Potency was “inactive”. With CC(C)C1CCC(O)CC1 (centres undefined) the Potency was “inactive”. For CO[C@@]1(NC(=O)CSC[C@@H](N)C(=O)O)C(=O)N2C(C(=O)O)=C(CSc3nnnn3C)CS[C@@H]21, the Potency was “inactive”. For CCCCN1C=CN(C)C1, the Potency was “inactive”. For CC(C#N)(CCC(=O)O)N=NC(C)(C#N)CCC(=O)O (centres undefined), the Potency was “inactive”. With NS(=O)(=O)Cc1noc2ccccc12 the Potency was “inactive”. In the case of O=S(=O)(O)c1cc(O)c(O)c(S(=O)(=O)O)c1, the Potency is reported as “inactive”. In the case of [O-][n+]1cccc(CO)c1, the Potency is reported as “inactive”. For O=C(O)CC(C(=O)O)S(=O)(=O)O (centres undefined), the Potency was “inactive”. For NC(CCC(=O)O)C(=O)O (centres undefined), the Potency was “inactive”. In the case of c1ccc(Cc2ccccc2)cc1, the Potency is reported as “inactive”. For NCCCC[C@H](N[C@@H](CCc1ccccc1)C(=O)O)C(=O)N1CCC[C@H]1C(=O)O, the Potency was “inactive”. With CC(=O)c1ccccc1[N+](=O)[O-] the Potency was “inactive”. With Nc1ccncc1N the Potency was “inactive”. With CCOC(=O)c1cnc2c(cnn2CC)c1NN=C(C)C the Potency was “inactive”. With CN1CC(=O)N/C1=N/C(=O)Nc1cccc(Cl)c1 the Potency was “inactive”. With CC(=O)O[C@@]12CO[C@@H]1C[C@H](O)[C@@]1(C)C(=O)[C@H](O)C3=C(C)[C@@H](OC(=O)[C@H](O)[C@@H](NC(=O)OC(C)(C)C)c4ccccc4)C[C@@](O)([C@@H](OC(=O)c4ccccc4)[C@H]21)C3(C)C the Potency was “inactive”. With COc1cc(C(=O)NCc2ccc(OCCN(C)C)cc2)cc(OC)c1OC the Potency was “inactive”. In the case of O=[N+]([O-])c1ccc(/C=N\O)o1, the Potency is reported as “inactive”. Molecule CCN[C@@H]1C[C@H](N)[C@@H](OC2OC(CN)=CCC2N)[C@H](O)[C@H]1O[C@H]1OC[C@](C)(O)[C@H](NC)[C@H]1O (some centres undefined) has a ratio activity, negative = inhibition of -0.0427% [at 0.55 µM]. In the case of CC(C)(C)C(=O)Oc1ccc(S(=O)(=O)Nc2ccccc2C(=O)NCC(=O)O)cc1, the Potency is reported as “inactive”. For CN(C)CCCN(C)CCCN(C)C, the Potency was “inactive”. With CC(=O)NC(=O)c1ccccc1O the Potency was “inactive”. In the case of CCC(C(=O)NC(=O)NC(C)=O)c1ccccc1 (centres undefined), the Potency is reported as “inactive”. For O=C(O)CCSCCC(=O)O, the Potency was “inactive”. In the case of CCC(C)(CCCC(C)C)OC(C)=O (centres undefined), the Potency is reported as “inactive”. With CC(=O)Nc1ccc(OCC(O)CNC(C)C)cc1 (centres undefined) the Potency was “inactive”. For CN(C)[C@@H]1C(=O)C(C(=O)NCN2CCCC2)=C(O)[C@@]2(O)C(=O)C3=C(O)c4c(O)cccc4[C@@](C)(O)C3C[C@@H]12 (some centres undefined), the Potency was “inactive”. In the case of O=C(CO)[C@@H](O)[C@H](O)[C@@H](O)CO, the Potency is reported as “inactive”. In the case of COC(=O)Nc1ccc(Cl)c(Cl)c1, the Potency is reported as “inactive”. With CNCCO the Potency was “inactive”. With CCCc1ncc(C[n+]2ccccc2C)c(N)n1 the Potency was “inactive”. In the case of CCCCCCCCCCCCCCCCCCO, the Potency is reported as “inactive”. For COc1cc(C(=O)OC(COCCC(C)C)CN2CCOCC2)cc(OC)c1OC (centres undefined), the Potency was “inactive”. With CCC1C(=O)OCC1Cc1cncn1C (centres undefined) the Potency was “inactive”. For CCCOC(=O)CC, the Potency was “inactive”. In the case of CCC(=O)OCc1ccccc1, the Potency is reported as “inactive”. For CCOc1ccccc1OCC, the Potency was “inactive”.

Test system: not listed separately
Test: qHTS assay to identify small molecule antagonists of the peroxisome proliferator-activated receptor gamma (PPARg) signaling pathway - cell viability counter screen (AID 743194); note: nearly all actives have a fitted effect of over 55% in size
Settings: PPARg-bla HEK293H viability, CellTiter-Glo luminescence, 17 h, co-treated with 50 nM rosiglitazone; series mostly up to 62.6 µM
Procedure, shortened: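 PPARg-UAS-bla HEK293H cells were plated, rested 5 h at 37 C, then treated with compounds plus rosiglitazone (50 nM final) for 17 h at 37 C; viability was then read by CellTiter-Glo luminescence after 30 min at room temperature.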
With N[C@@H](CCC(=O)O)C(=O)O the outcome was “inactive”. With CC(C)C1CCC(O)CC1 (centres undefined) the outcome was “inactive”. For CO[C@@]1(NC(=O)CSC[C@@H](N)C(=O)O)C(=O)N2C(C(=O)O)=C(CSc3nnnn3C)CS[C@@H]21, the outcome was “inactive”. For CCCCN1C=CN(C)C1, the outcome was “inactive”. With CC(C#N)(CCC(=O)O)N=NC(C)(C#N)CCC(=O)O (centres undefined) the outcome was “inactive”. For NS(=O)(=O)Cc1noc2ccccc12, the outcome was “inactive”. For O=S(=O)(O)c1cc(O)c(O)c(S(=O)(=O)O)c1, the outcome was “inactive”. With [O-][n+]1cccc(CO)c1 the outcome was “inactive”. For O=C(O)CC(C(=O)O)S(=O)(=O)O (centres undefined), the outcome was “inactive”. In the case of NC(CCC(=O)O)C(=O)O (centres undefined), the outcome is reported as “inactive”. For c1ccc(Cc2ccccc2)cc1, the outcome was “inactive”. For NCCCC[C@H](N[C@@H](CCc1ccccc1)C(=O)O)C(=O)N1CCC[C@H]1C(=O)O, the outcome was “inactive”. In the case of CC(=O)c1ccccc1[N+](=O)[O-], the outcome is reported as “inactive”. With Nc1ccncc1N the outcome was “inactive”. For CCOC(=O)c1cnc2c(cnn2CC)c1NN=C(C)C, the outcome was “inactive”. In the case of CN1CC(=O)N/C1=N/C(=O)Nc1cccc(Cl)c1, the outcome is reported as “inactive”. In the case of CC(=O)O[C@@]12CO[C@@H]1C[C@H](O)[C@@]1(C)C(=O)[C@H](O)C3=C(C)[C@@H](OC(=O)[C@H](O)[C@@H](NC(=O)OC(C)(C)C)c4ccccc4)C[C@@](O)([C@@H](OC(=O)c4ccccc4)[C@H]21)C3(C)C, the outcome is reported as “inactive”. With COc1cc(C(=O)NCc2ccc(OCCN(C)C)cc2)cc(OC)c1OC the outcome was “inactive”. In the case of O=[N+]([O-])c1ccc(/C=N\O)o1, the outcome is reported as “inactive”. In the case of CCN[C@@H]1C[C@H](N)[C@@H](OC2OC(CN)=CCC2N)[C@H](O)[C@H]1O[C@H]1OC[C@](C)(O)[C@H](NC)[C@H]1O (some centres undefined), the activity change, negative = cytotoxicity is reported as -4.19% [at 0.55 µM]. With CC(C)(C)C(=O)Oc1ccc(S(=O)(=O)Nc2ccccc2C(=O)NCC(=O)O)cc1 the outcome was “inactive”. With CN(C)CCCN(C)CCCN(C)C the outcome was “inactive”. For CC(=O)NC(=O)c1ccccc1O, the outcome was “inactive”. With CCC(C(=O)NC(=O)NC(C)=O)c1ccccc1 (centres undefined) the outcome was “inactive”. For O=C(O)CCSCCC(=O)O, the outcome was “inactive”. With CCC(C)(CCCC(C)C)OC(C)=O (centres undefined) the outcome was “inactive”. In the case of CC(=O)Nc1ccc(OCC(O)CNC(C)C)cc1 (centres undefined), the outcome is reported as “inactive”. With CN(C)[C@@H]1C(=O)C(C(=O)NCN2CCCC2)=C(O)[C@@]2(O)C(=O)C3=C(O)c4c(O)cccc4[C@@](C)(O)C3C[C@@H]12 (some centres undefined) the outcome was “inactive”. In the case of O=C(CO)[C@@H](O)[C@H](O)[C@@H](O)CO, the outcome is reported as “inactive”. In the case of COC(=O)Nc1ccc(Cl)c(Cl)c1, the outcome is reported as “inactive”. For CNCCO, the outcome was “inactive”. For CCCc1ncc(C[n+]2ccccc2C)c(N)n1, the outcome was “inactive”. With CCCCCCCCCCCCCCCCCCO the outcome was “inactive”. For COc1cc(C(=O)OC(COCCC(C)C)CN2CCOCC2)cc(OC)c1OC (centres undefined), the outcome was “inactive”. With CCC1C(=O)OCC1Cc1cncn1C (centres undefined) the outcome was “inactive”. In the case of CCCOC(=O)CC, the outcome is reported as “inactive”. For CCC(=O)OCc1ccccc1, the outcome was “inactive”. For CCOc1ccccc1OCC, the outcome was “inactive”.
